Results on 96 compounds are retold here after PubChem BioAssay AID435030 (The Scripps Research Institute Molecular Screening Center, 2010).

The campaign covered roughly 330,000 compounds. About 940 (0.28%) were called active. The sample holds actives, similar compounds and a random draw of the others, so the mix is not that of the screen. A number with no mark means an inactive call. Rule as the data show it: active = inhibition above about 12%; inactive = the rest.

This assay can be described thus: growth inhibition of E. coli expressing H. pylori AddAB, primary screen, AddAB inhibitor project, absorbance (AID 435030).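 Also: 0% = vehicle wells of infected cells.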 The note with it: at 11.9 µM, hits give high values.
As to `Nc1nonc1-n1nnc(C(=O)N/N=C/c2c[nH]c3ccccc23)c1-c1ccccc1`, the inhibition was 0.34%.
Next, `Cc1ccccc1OCC(=O)NNC(=O)c1cc(S(=O)(=O)N(C)C)ccc1N1CCCC1`: -1.04%; `COC(=O)C1=C(C)N(C)C(=O)NC1c1ccc([N+](=O)[O-])o1` (stereo unspecified): 3.34%; `O=C(CCS(=O)(=O)c1ccccc1)Nc1nc2c(s1)CCCC2`: -2.56%.
Next, `O=C1/C(=C/c2cccs2)SC(=S)N1C1CCS(=O)(=O)C1` (stereo unspecified): -0.44%; `CC1=C(C(=O)OCc2ccccc2)C(c2ccco2)n2ncnc2N1` (stereo unspecified): 14.7% (active).
Next, `CN1C(=O)c2ccc(C(=O)Nc3ccc(Br)cn3)cc2C1=O`: -3.02%; `CC(C)(C)CC(=O)Nc1nnc(SCC(=O)NCc2cccs2)s1`: 1.97%.
On to `O=C(O)C(c1ccccc1)N1C(=O)/C(=C\c2ccc(-c3cccc(Cl)c3)o2)SC1=S` (stereo unspecified), for which the inhibition is 1.17%.
For the compound `CCn1c(=O)c([N+](=O)[O-])c(NCc2ccc3c(c2)OCO3)c2ccccc21`, the inhibition was -0.08%.
Next, `CC[C@H]1OC(=O)[C@H](C)[C@@H](O[C@H]2C[C@@](C)(OC)[C@@H](O)[C@H](C)O2)[C@H](C)[C@@H](O[C@@H]2O[C@H](C)C[C@H](N(C)C)[C@H]2O)[C@](C)(O)C[C@@H](C)[C@@H]2N[C@@H](COCCOC)O[C@H]([C@H]2C)[C@]1(C)O`: 41% (active); `Cc1nnc(SCC2=C(C(=O)O)N3C(=O)C(NC(=O)Cn4nc(C)c(Cl)c4C)C3SC2)s1` (stereo unspecified): -3.23%; `O=C(Nc1cccc(O)c1)c1ccc(C(=O)c2ccccc2)o1`: 1.45%.
Next, `O=C(NC(=O)N1CCSCC1)c1c(Cl)cccc1Cl`: 1.83%; `Cc1ccc(Sc2ccncc2S(N)(=O)=O)cc1`: 4.14%; `CN(NC(=O)C1CC(=O)N(c2ccccc2)C1)C1=NS(=O)(=O)c2ccccc21` (stereo unspecified): 1%.
Next, `O=C(/C=C/c1ccc([N+](=O)[O-])o1)NNC(=O)c1ccc(F)cc1`: 97.8% (active); `CCOc1ccc(NC(=O)CN(C)C(=O)Cc2sc(C)nc2-c2ccc(F)cc2)cc1OCC`: 1.75%; `Cc1ccc(O)c(NC(=O)c2cc(-c3ccco3)on2)c1`: 2.66%.
`CN1CCN(c2cc3c(cc2F)c(=O)c(C(=O)O)cn3CCF)CC1`: the inhibition was 98.6% (active).
Next, `C=CC(=O)OCCOCCOCCOCCOC(=O)C=C`: -0.85%; `C=CCOc1cccc(CNCc2cccnc2)c1`: 4.34%.
For the compound `C=CC1=C(C(=O)O)N2C(=O)[C@@H](NC(=O)/C(=N/OCC(=O)O)c3csc(N)n3)[C@H]2SC1`, the inhibition was 97.5% (active).
`Cc1cc(C)n(-c2nnc(N3CCN(c4ccccc4)CC3)nn2)n1`: the inhibition is 1.11%.
In the case of `Cc1ccc(NC(=O)C(C)Sc2nnc(C3CC3)n2C2CC2)cc1S(=O)(=O)N1CCOCC1` (stereo unspecified), the inhibition was -0.26%.
Next, `COc1cccc(/C=N/Nc2ncc(C(F)(F)F)cc2Cl)c1O`: 12.5% (active); `CC(NC(=O)COC(=O)C1CCN(S(=O)(=O)c2ccccc2C(F)(F)F)CC1)c1ccccc1` (stereo unspecified): 0.81%; `Brc1cnc(N2CCCC2)nc1N1CCCCC1`: 2.22%.
Next, `Cc1cnc(NC(=O)c2ccccn2)s1`: -4.66%; `COc1ccc(NC(=O)C(Br)C(C)C)cc1` (stereo unspecified): 0.42%.
Consider `O=C(CC(O)(C(F)(F)F)C(F)(F)F)Nc1ccc(Cl)c(Cl)c1`, for which the inhibition is 18.6% (active).
Next, `Cc1ccc(S(=O)(=O)N2CCN(C(=O)Cn3c(=O)cnc4ccccc43)CC2)c(C)c1`: 0.34%.
Consider `CC1CCN(C(=O)Cn2cc(C(=O)c3ccco3)c3ccccc32)CC1`, for which the inhibition was 0.41%.
Next, `Cc1cc(=O)n2nc(N3CCCC(C(=O)NCCC4=CCCCC4)C3)sc2n1` (stereo unspecified): 0.49%.
Next, `COc1cccc(NC(=O)C(Sc2nc3ccccc3c(=O)n2CC(C)C)c2ccccc2)c1` (stereo unspecified): 2.26%.
Next, `COC(=O)N/N=C/c1cn(CCCOc2ccc(C)cc2)c2ccccc12`: 3.22%.
Take `O=C(Nc1ccc(OC(F)(F)F)cc1)c1ccc2c(c1)no[n+]2[O-]`: the inhibition is 3.14%.
Take `Cc1nn(CC#N)c(=O)n1N(C)c1ncc(C(F)(F)F)cc1Cl`: the inhibition was -0.77%.
Next, `CCOC(=O)c1ccc(NC(=O)Cc2cccs2)cc1`: 3.49%.
Next, `O=C(COC(=O)Cn1[nH]c(=O)c2ccccc2c1=O)Nc1c(Cl)cccc1C(F)(F)F`: -0.85%; `C=C1c2cccc(OC)c2O[C@H](C(=O)OCC)[C@@H]1CCCCCC`: -0.56%.
On to `Oc1ccc(Br)cc1/C=N/Nc1ccccn1`, for which the inhibition is 4.69%.
Next, `C=CCNC(=O)c1csc(-c2ccccc2)n1`: 0.48%; `O=C1CCCC(O)=C1N=Nc1ccc2ncsc2c1`: 1.13%; `O=C(CCNC(=O)c1ccccc1)NN=Cc1ccc(Br)o1`: -1.39%.
For `CSCc1ccc(C(=O)Nc2cc(C)cc(C)c2)cc1`, the inhibition was 0.9%.
Consider `Brc1ccc(CN2CC[C@H]3C=CCc4cccc(c43)C2)cc1`, for which the inhibition is 4.02%.
On to `O=C(OCC(=O)c1cccs1)c1ccc([N+](=O)[O-])o1`, for which the inhibition was 16.4% (active).
With `O=C(Cn1c(=O)sc2ccccc21)Nc1nc2c(s1)CCCC2`, the inhibition was 12.5% (active).
Next, `CCC(C)[C@H]1COCCS(=O)(=O)N1Cc1ccc(C)cc1` (stereo partly specified): 2.11%; `CCOC(=O)C1=NOC(Cn2cc(C(C)=O)c(=O)[nH]c2=O)C1` (stereo unspecified): 3.64%; `Cc1cc(C)c2c(c1)cc(C)c1nnc(SCC(=O)Nc3cc(C)on3)n12`: 1.96%.
Next, `CCN1CCC2(CCN(Cc3cn[nH]c3-c3ccc(OC)c(F)c3)C2)C1` (stereo unspecified): 0.65%; `CCOc1ccc(C(C)=O)cc1COC(=O)CN1C(=O)NC2(CCCC2)C1=O`: 0.34%; `CC(=O)/C(=N\Nc1ccc(Cl)cc1Cl)Sc1cccc2cccnc12`: -1.2%.
Next, `COC(=O)c1cc(S(=O)(=O)N2CCC(C(N)=O)CC2)oc1C`: -2.11%.
On to `C#CCSc1nnc(-c2sc3ccccc3c2Cl)o1`, for which the inhibition was 1.12%.
Next, `O=C(c1nnc(-c2ccc(Cl)cc2)o1)C1CCCC1`: 0.77%.
Regarding `Cc1ccc(S(=O)(=O)N2[C@@H](c3cccc4ccccc34)C(C(=O)O)=C[C@H]2C(C)(C)C)cc1`, the inhibition was -0.17%.
Next, `CCn1cc(C(=O)NCCO)c(=O)c2cc(F)c(N3CCN(C)CC3)cc21`: 98.8% (active); `COc1ccc(OC)c(NC(=O)C2CCCN2S(=O)(=O)c2cccc3nsnc23)c1` (stereo unspecified): 2.19%.
For `CCOc1ccc(N(CC(=O)Nc2ccccc2F)S(=O)(=O)c2c(C)[nH]c(=O)[nH]c2=O)cc1`, the inhibition was 3.71%.
Next, `CCC(=C/c1sc2ccc3ccccc3c2[n+]1C)/C=C1\Sc2ccc3ccccc3c2N1C`: 9.85%; `O=C(Nc1ccc(Br)cn1)c1ccc([N+](=O)[O-])cc1Cl`: -0.17%; `FC(F)(F)c1ccc2nnc(-c3c(Cl)cccc3Cl)n2c1`: 2.64%.
With `N#Cc1ccc(OCCN2C(=O)NC3(CCSC3)C2=O)cc1` (stereo unspecified), the inhibition is -2.01%.
Take `COc1ccccc1NC(=O)C1=C(C)Nc2ncnn2C1c1ccc(C)o1` (stereo unspecified): the inhibition was -0.48%.
Next, `CCOc1ccccc1NC(=O)C12CC3CC(C1)CC(c1ccc(C)cc1)(C3)C2`: 78.7% (active); `CCOc1ccc(OCC)c(NC(=O)C(NS(=O)(=O)c2ccc3c(c2)oc(=O)n3C)C(C)C)c1` (stereo unspecified): 0.33%.
On to `CCOC(=O)c1cnc(-n2nc(C)cc2C)nc1NNc1cc(C)nc(-c2ccccc2)n1`, for which the inhibition was 1.33%.
In the case of `O=C(Nc1ccc(Br)cn1)c1ccc([N+](=O)[O-])o1`, the inhibition was 97.7% (active).
As for `CCn1cc(S(=O)(=O)c2cccc(C)c2)c(=O)c2cc(F)c(N3CCN(C)CC3)cc21`, the inhibition was -1.64%.
Next, `COc1ccccc1NC(=S)N1CCC(NC(=O)C23CC4CC(CC(C4)C2)C3)CC1`: 4.75%.
Next, `Cc1ccc(NC(=O)CN(C)C(=O)COC(=O)C(C)(C)Oc2ccc(Cl)cc2)cc1`: 1.52%; `O=C(CSc1ccc(-c2ccccn2)nn1)Nc1ccccc1`: 12.4% (active); `COc1ccc(CNC(=O)CN(c2ccc(OC)c(Cl)c2)S(=O)(=O)c2ccc(C)cc2)cc1`: 0.77%.
Next, `O=C(c1[nH]ncc1-c1ccc(Cl)cc1)C1CO1` (stereo unspecified): 12.5% (active).
For `CCn1cc(C(=O)NCCC(=O)NCCO)c(=O)c2cc3c(cc21)OCO3`, the inhibition is -2.55%.
Next, `C=C1CCN([C@H](C(=O)NCc2cc(OC)c(OC)c(OC)c2)C(C)C)S(=O)(=O)c2ccccc21`: 0.6%.
In the case of `O=C(Cc1c(F)cccc1Cl)Nc1ncc([N+](=O)[O-])s1`, the inhibition is 5.83%.
Next, `O=C(N=C1SC2CS(=O)(=O)CC2N1c1cc(Cl)ccc1Cl)C1CC1` (stereo unspecified): 1.12%; `Cc1cn(C2C=CC(CO)O2)c(=O)[nH]c1=O` (stereo unspecified): 20.5% (active); `O=C(NNC(=O)C1CCCC1)c1ccc(F)cc1`: -2.96%.
Regarding `COC(=O)N/N=C/c1ccc(-c2ccc(Cl)c(Cl)c2)o1`, the inhibition was 1.71%.
`CC1(C)CC(=O)c2cnc3nc4ccccc4n3c2C1`: the inhibition was -0.86%.
Consider `OCCNCCOc1ccc(Cl)c(Cl)c1`, for which the inhibition was 0.51%.
Take `CNc1ccc(SC#N)cc1`: the inhibition was 3.2%.
Next, `COc1nc(N(C)C)nc(N2CC(=O)N(CCNS(=O)(=O)c3ccc(C)cc3)C2=N)n1`: -0.32%.
Next, `CC(=O)c1c(C)n([O-])c2ccccc2[n+]1=O`: 38.5% (active); `O=C(CSc1ccc(-c2ccccc2)nn1)NCC1CCCO1` (stereo unspecified): -1.35%; `O=C(NNC(=O)C1C2CCC(C2)C1C(=O)O)c1ccc(Cl)cc1` (stereo unspecified): -0.52%.
Next, `O=C(CSc1ccc(-c2ccco2)nn1)Nc1cccc(F)c1`: 1.52%; `O=C(c1n[nH]c2c1CCC2)N1CCCC(Nc2cccc(F)c2)C1` (stereo unspecified): 2.86%.
For the compound `O=C(Nc1ccc2c(c1)CCC2)c1ccc(Br)s1`, the inhibition is 0.08%.
Next, `Cc1nc2ccccc2nc(=O)c1NNc1ccc([N+](=O)[O-])cc1`: 0.52%; `C=C1c2c(Cl)ccc(O)c2C(O)=C2C(=O)[C@]3(O)C(O)=C(C(N)=O)C(=O)[C@@H](N(C)C)[C@@H]3[C@@H](O)C12` (stereo partly specified): 103% (active).
